Test results reported in PubChem BioAssay AID1709 (National Center for Advancing Translational Sciences (NCATS), 2009).
The source made the active and inactive calls.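 The calls were made as follows: active = lower max turbidity than the uninhibited signal, meaning microtubule assembly was blocked; inactive = reaching the full max turbidity.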

Assay: Assay for Inhibitors of Tau-Mediated Microtubule Assembly
Settings: purified tubulin + K18 tau, A340 turbidity kinetics, 45 min, at 50 µM; half-max time: measured here: time to half-max turbidity, stronger effect = higher value; max turbidity: stronger effect = lower value
From the text: NIH Molecular Libraries Probe Production Network [MLPCN] NIH Chemical Genomics Center [NCGC] MLPCN Grant: X01 MH083262-01 Assay Provider: Carlo Ballatore, University of Pennsylvania NCGC Assay Overview: The microtubule-associated protein tau is an abundant protein in the axons of neurons that stabilizes microtubules. With its ability to modulate microtubule dynamics, tau contributes directly or indirectly, to key structural and regulatory cellular functions. Particularly important is the influence tau exerts on axonal transport, which allows signaling molecules, trophic factors and other essential cellular constituents to travel along the axons. Under pathological conditions, tau becomes sequestered into insoluble aggregates called neurofibrillary tangles. This phenomenon is believed to have pathological consequences by promoting axonal transport deficits that ultimately lead to synaptic dysfunction and neuronal loss. Because tau binds and stabilizes microtubules, tau fibrillization inhibitors were tested whether they interfere with tau-mediated tubulin polymerization. An in vitro assay was used where purified brain tubulin monomers were assembled into microtubules after the addition of GTP and tau. Microtubule assembly was monitored by the change in absorbance at 340 nm. Hong, M., Zhukareva, V., Vogelsberg-Ragaglia, V., Wszolek, Z., Reed, L., Miller, B. I., Geschwind, D. H., Bird, T. D., McKeel, D., Goate, A., Morris, J. C., Wilhelmsen, K. C., Schellenberg, G. D., Trojanowski, J. Q., and Lee, V. M. Y. (1998) Science 282, 1914-1917.
NCGC Assay Protocol Summary: Lyophilized bovine brain tubulin was reconstituted in RAB (100 mM MES, pH 6.9; 1 mM EDTA; 0.5 mM MgSO4) at a concentration of 10 mg/ml. Compounds (50 uM) were added to K18 tau (40 uM) in RAB and pre-incubated at room temperature for 60 minutes. To initiate the MT assembly reaction, 8.25 ul per well of 10 mg/ml tubulin was dispensed on a UV-clear 384-well plate, followed by 1.0 ul of 100 mM GTP in RAB and 41.25 ul of the compound:tau mixture. […] The plate was incubated in a Spectramax M5 plate reader at 37 C and the absorbance at 340 nm was read every minute for 45 minutes.

Structure (SMILES)	half-max time	max turbidity
COC(=O)c1c(NC(=O)CCCOc2ccc(C(C)(C)C)cc2)sc2c1C(C(=O)OC)CC2 (stereo unspecified)	12.6 min	1.01 (inactive)
COC(=O)c1c(NC(=O)CCCOc2ccc(C)cc2)sc2c1C(C(=O)OC)CC2 (stereo unspecified)	11.1 min	0.764 (inactive)
CCOC(=O)c1nn(-c2ccccc2)c(=O)c2c(N)scc12	12.3 min	0.65 (inactive)
CCOC(=O)c1nn(-c2ccc(OC)cc2)c(=O)c2c(N)scc12	12.7 min	0.782 (inactive)
COC(=O)c1nn(-c2ccc(OC)cc2)c(=O)c2c(N)sc(C)c12	13.3 min	0.579 (inactive)
COC(=O)c1c(NC(=O)C(C)(C)C)sc2c1C(C(=O)OC)CC2 (stereo unspecified)	12.9 min	0.839 (inactive)
COC(=O)c1c(NC(=O)CCCOc2cccc(C)c2)sc2c1C(C(=O)OC)CC2 (stereo unspecified)	12 min	0.825 (inactive)
O=C(Cc1ccccc1)Nc1sc2c(c1C(=O)Nc1ccc(Cl)cc1)CCCC2	10 min	0.682 (inactive)
